Source: PubChem BioAssay (NCI)
The panel holds about 79,000 compounds, 15% with a hit somewhere; the sample as a whole holds those more often. Calls of active or inactive are those of the source. No stated cut-off is given here; in the data, active means growth inhibition above about 70%; inactive means the rest.

What was measured:
[1] = NCI Yeast Anticancer Drug Screen. Data for the rad52 strain (AID 147);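 further: 0% = growth of vehicle-treated control cultures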; conditions: S. cerevisiae rad52 mutant growth inhibition, active compounds read high
Method in brief: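 Genetically altered yeast (DNA damage repair defect) treated with compound; inhibition calculated relative to vehicle.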

[2] = NCI Yeast Anticancer Drug Screen. Data for the wt1 strain (AID 149);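 further: 0% = growth of vehicle-treated wt1 cultures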; conditions: S. cerevisiae wt1 strain (SPY 50644) growth inhibition, active compounds read high
Method in brief: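 The wt1 strain was treated with compounds, and growth was compared with vehicle-treated cultures to give inhibition.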

[3] = NCI Yeast Anticancer Drug Screen. Data for the rad50EPP+ strain (AID 151);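 further: 0% = growth of vehicle-treated control cultures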; conditions: S. cerevisiae rad50 mutant strain, active compounds read high
Method in brief: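 Strain rad50EPP+; compound exposure; % growth inhibition vs vehicle.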

[4] = NCI Yeast Anticancer Drug Screen. Data for the mgt1 strain (AID 153); conditions: S. cerevisiae mgt1 mutant growth inhibition, active compounds read high
Method in brief: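 Read-out: yeast growth inhibition vs vehicle control. Strain mgt1, drawn from a panel altered in DNA damage repair or cell cycle control.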

[5] = NCI Yeast Anticancer Drug Screen. Data for the rad50 strain (AID 155);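 further: 0% = growth of vehicle-only cultures of the same strain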; conditions: S. cerevisiae rad50 strain growth inhibition, active compounds read high
Method in brief: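 Cells are treated with compound, grown, and their growth is then scored against vehicle-only cultures of the same repair-deficient yeast strain.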

[6] = NCI Yeast Anticancer Drug Screen. Data for the mec2-1 strain (AID 157); conditions: S. cerevisiae mec2-1 strain, active compounds read high
Method in brief: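 Cells of the genetically defined mec2-1 yeast strain are incubated with test compound. Inhibition of growth is calculated against vehicle-treated controls.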

[7] = NCI Yeast Anticancer Drug Screen. Data for the rad14 strain (AID 159);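 further: 0% = growth of vehicle-treated control cultures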; conditions: S. cerevisiae rad14 strain growth inhibition, active compounds read high
Method in brief: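 Readout: yeast growth inhibition, referenced to vehicle-only cultures. Strain bears a defined alteration in DNA damage repair.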

[8] = NCI Yeast Anticancer Drug Screen. Data for the sgs1 mgt1 strain (AID 161);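 further: 0% = growth of cultures given vehicle only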; conditions: S. cerevisiae sgs1 mgt1 strain, active compounds read high
Method in brief: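 Genetically altered yeast, compound exposure, growth inhibition relative to vehicle.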

[9] = NCI Yeast Anticancer Drug Screen. Data for the CLN2oe strain (AID 163);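 further: 0% = growth of vehicle-only control cultures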; conditions: S. cerevisiae CLN2oe strain, active compounds read high
Method in brief: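 Strain altered in cell-cycle control, incubated with compound; growth compared to solvent-treated controls.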

[10] = NCI Yeast Anticancer Drug Screen. Data for the cln2 rad14 strain (AID 165);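 further: 0% = growth equal to vehicle treated cultures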; conditions: S. cerevisiae cln2 rad14 strain, active compounds read high
Method in brief: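 The screen exposed genetically defined yeast (cln2 rad14) to test compounds and scored growth inhibition relative to vehicle-treated controls.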

[11] = NCI Yeast Anticancer Drug Screen. Data for the bub3 strain (AID 167); conditions: S. cerevisiae bub3 mutant strain, active compounds read high
Method in brief: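 Part of a panel of yeast mutants defective in DNA damage repair or cell cycle regulation. Each strain is grown with compound, and inhibition is calculated relative to solvent-treated cultures.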

[12] = NCI Yeast Anticancer Drug Screen. Data for the wt2 strain (AID 169);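 further: 0% = growth of vehicle-treated yeast cultures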; conditions: S. cerevisiae wt2 strain growth inhibition, active compounds read high
Method in brief: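 Steps: yeast strain treated with compound; growth recorded; inhibition calculated relative to cultures given vehicle alone.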

[13] = NCI Yeast Anticancer Drug Screen. Data for the mlh1 strain (AID 171);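 further: 0% = growth of vehicle-treated control cultures of the same strain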; conditions: S. cerevisiae mlh1 strain growth inhibition, active compounds read high
Method in brief: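 Yeast screen: mutant strain plus compound, growth scored against vehicle control wells.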

[14] = NCI Yeast Anticancer Drug Screen. Data for the sgs1 strain (AID 173);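 further: 0% = growth of vehicle-only control cultures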; conditions: S. cerevisiae sgs1 mutant, active compounds read high
Method in brief: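 Inhibition of yeast growth served as the measure. The mutant strain was treated with each compound, and growth was normalised to cultures receiving vehicle alone.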

[15] = NCI Yeast Anticancer Drug Screen. Data for the mlh1 rad18 strain (AID 175); conditions: S. cerevisiae mlh1 rad18 strain growth inhibition, active compounds read high
Method in brief: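 Compound-treated yeast growth, normalised to vehicle controls. Strain bears defined DNA repair mutations.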

[16] = NCI Yeast Anticancer Drug Screen. Data for the rad18 strain (AID 177); conditions: S. cerevisiae rad18 mutant growth inhibition, active compounds read high
Method in brief: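 Inhibition values reflect reduced yeast growth compared with vehicle-treated controls, using a strain engineered with a DNA damage repair defect.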

[17] = at 5.0 µM (retest, dose inferred, filed as 0.5)
[18] = at 50.0 µM (retest, dose inferred, filed as 5.0)

Measured: growth inhibition

O=[N+]([O-])c1oc2ccc3ccccc3c2c1CCO
inactive: [2]; at 1.2 µM 2% | [2]; at 3.7 µM 14% | [3]; at 1.2 µM 63% | [4]; at 1.2 µM 7% | [4]; at 3.7 µM 27% | [9]; at 1.2 µM 29% | [9]; at 3.7 µM 66% | [11]; at 1.2 µM -17% | [11]; at 3.7 µM -3% | [11]; [17] 14% | [12]; at 1.2 µM 5% | [12]; at 3.7 µM 19% | [13]; at 1.2 µM 10% | [13]; at 3.7 µM 44%
active: [1]; at 1.2 µM 89% | [1]; at 3.7 µM 94% | [1]; at 11.0 µM 97% | [1]; at 33.0 µM 98% | [1]; at 100.0 µM 98% | [2]; at 11.0 µM 75% | [2]; at 33.0 µM 97% | [2]; at 100.0 µM 98% | [3]; at 3.7 µM 84% | [3]; at 11.0 µM 95% | [3]; at 33.0 µM 97% | [3]; at 100.0 µM 98% | [4]; at 11.0 µM 85% | [4]; at 33.0 µM 98% | [4]; at 100.0 µM 99% | [5]; at 1.2 µM 83% | [5]; at 3.7 µM 90% | [5]; [17] 89% | [5]; at 11.0 µM 96% | [5]; at 33.0 µM 98% | [5]; [18] 99% | [5]; at 50.0 µM 99% | [5]; at 100.0 µM 98% | [6]; at 1.2 µM 79% | [6]; at 3.7 µM 92% | [6]; [17] 97% | [6]; at 11.0 µM 98% | [6]; at 33.0 µM 99% | [6]; [18] 99% | [6]; at 50.0 µM 98.2% | [6]; at 100.0 µM 99% | [7]; at 1.2 µM 94% | [7]; at 3.7 µM 97% | [7]; at 11.0 µM 98% | [7]; at 33.0 µM 99% | [7]; at 100.0 µM 99% | [8]; [17] 92% | [8]; [18] 98% | [8]; at 50.0 µM 99.3% | [9]; at 11.0 µM 87% | [9]; at 33.0 µM 97% | [9]; at 100.0 µM 99% | [10]; [17] 98% | [10]; [18] 99% | [10]; at 50.0 µM 98.5% | [11]; at 11.0 µM 78% | [11]; at 33.0 µM 98% | [11]; [18] 99% | [11]; at 50.0 µM 97.8% | [11]; at 100.0 µM 99% | [12]; at 11.0 µM 80% | [12]; at 33.0 µM 97% | [12]; at 100.0 µM 99% | [13]; at 11.0 µM 88% | [13]; at 33.0 µM 98% | [13]; at 100.0 µM 99% | [14]; at 1.2 µM 82% | [14]; at 3.7 µM 88% | [14]; at 11.0 µM 95% | [14]; at 33.0 µM 98% | [14]; at 100.0 µM 99% | [15]; [17] 95% | [15]; [18] 99% | [15]; at 50.0 µM 96.7% | [16]; at 1.2 µM 97% | [16]; at 3.7 µM 96% | [16]; at 11.0 µM 97% | [16]; at 33.0 µM 98% | [16]; at 100.0 µM 99%

O=[N+]([O-])c1cc([As](Br)c2ccc(O)c([N+](=O)[O-])c2)ccc1O
active: [1]; at 11.0 µM 99% | [1]; at 33.0 µM 99% | [1]; at 100.0 µM 98% | [2]; at 3.7 µM 70% | [2]; at 11.0 µM 99% | [2]; at 33.0 µM 98% | [2]; at 100.0 µM 98% | [3]; at 33.0 µM 74% | [3]; at 100.0 µM 99% | [4]; at 3.7 µM 88% | [4]; at 11.0 µM 100% | [4]; at 33.0 µM 99% | [4]; at 100.0 µM 99% | [5]; at 3.7 µM 89% | [5]; [17] 99% | [5]; at 11.0 µM 99% | [5]; at 33.0 µM 99% | [5]; [18] 99% | [5]; at 50.0 µM 99.5% | [5]; at 100.0 µM 98% | [6]; at 3.7 µM 93% | [6]; [17] 99% | [6]; at 11.0 µM 99% | [6]; at 33.0 µM 100% | [6]; [18] 99% | [6]; at 50.0 µM 99.8% | [6]; at 100.0 µM 100% | [7]; at 11.0 µM 100% | [7]; at 33.0 µM 100% | [7]; at 100.0 µM 99% | [8]; [17] 99% | [8]; [18] 99% | [8]; at 50.0 µM 99.5% | [9]; at 11.0 µM 93% | [9]; at 33.0 µM 98% | [9]; at 100.0 µM 98% | [10]; [17] 98% | [10]; [18] 99% | [10]; at 50.0 µM 99.5% | [11]; at 1.2 µM 97% | [11]; at 3.7 µM 98% | [11]; [17] 93% | [11]; at 11.0 µM 97% | [11]; at 33.0 µM 98% | [11]; [18] 99% | [11]; at 50.0 µM 99.5% | [11]; at 100.0 µM 99% | [12]; at 3.7 µM 94% | [12]; at 11.0 µM 99% | [12]; at 33.0 µM 99% | [12]; at 100.0 µM 99% | [13]; at 3.7 µM 75% | [13]; at 11.0 µM 99% | [13]; at 33.0 µM 100% | [13]; at 100.0 µM 100% | [14]; at 3.7 µM 90% | [14]; at 11.0 µM 99% | [14]; at 33.0 µM 99% | [14]; at 100.0 µM 99% | [15]; [17] 99% | [15]; [18] 99% | [15]; at 50.0 µM 99.8% | [16]; at 3.7 µM 85% | [16]; at 11.0 µM 99% | [16]; at 33.0 µM 99% | [16]; at 100.0 µM 98%
inactive: [1]; at 1.2 µM 15% | [1]; at 3.7 µM 57% | [2]; at 1.2 µM 10% | [3]; at 1.2 µM 0% | [3]; at 3.7 µM 3% | [3]; at 11.0 µM 26% | [4]; at 1.2 µM 28% | [5]; at 1.2 µM 28% | [6]; at 1.2 µM 60% | [7]; at 1.2 µM 31% | [7]; at 3.7 µM 69% | [9]; at 1.2 µM 16% | [9]; at 3.7 µM 22% | [12]; at 1.2 µM 12% | [13]; at 1.2 µM 31% | [14]; at 1.2 µM 33% | [16]; at 1.2 µM 26%

COC(=O)C1=C(C(=O)OC)SC2(S1)C(C(=O)OC)=C(C(=O)OC)Sc1c2ssc1=O
active: [1]; at 3.7 µM 72% | [1]; at 11.0 µM 93% | [1]; at 33.0 µM 98% | [1]; at 100.0 µM 89% | [2]; at 33.0 µM 99% | [2]; at 100.0 µM 94% | [4]; at 11.0 µM 88% | [4]; at 33.0 µM 99% | [4]; at 100.0 µM 92% | [5]; at 3.7 µM 73% | [5]; at 11.0 µM 93% | [5]; at 33.0 µM 98% | [5]; [18] 95% | [5]; at 50.0 µM 82.2% | [5]; at 100.0 µM 91%
inactive: [1]; at 1.2 µM 55% | [2]; at 1.2 µM 27% | [2]; at 3.7 µM 26% | [2]; at 11.0 µM 66% | [3]; at 1.2 µM 9% | [3]; at 3.7 µM 8% | [3]; at 11.0 µM 30% | [3]; at 33.0 µM 56% | [3]; at 100.0 µM 54% | [4]; at 1.2 µM 44% | [4]; at 3.7 µM 51% | [5]; at 1.2 µM 46% | [5]; [17] 13% | [6]; at 1.2 µM 16% | [6]; at 3.7 µM 17%
